Drawing on PubChem BioAssay, this text covers composite z-score and z-score for 13 compounds.

Experiment [1] in a line: compounds binding Alexa647 anti-His antibody – biochemical, small-molecule microarray, 635 nm fluorescence, artefact control for SMM control protein annotation, primary screen (AID 1128).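 Note: score merges feature fluorescence with signal-to-noise for each printed compound spot.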 As to conditions: higher = more signal.
For experiment [2], the system named is Human papillomavirus type 1a E7 protein (residues 1-88). Briefly: HPV1a E7 small-molecule binders, primary screen, biochemical, small-molecule microarray, residues 1-88, 635 nm (AID 1129). Particulars: small-molecule microarray binding, fluorescence 635 nm; higher = more signal.
Experiment [3] has as its target Focal adhesion kinase 1 (Homo sapiens) (UniProt Q05397). Briefly: PTK2 protein binding on printed compound slides – biochemical, small-molecule microarray, 635/667 nm fluorescence, BSA, DTT, primary screen (AID 1130).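 Note: composite of spot emission at 667 nm and signal to noise over triplicate slides.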 As to conditions: 635 nm fluorescence, higher = more signal.
Experiment [4] has as its system Fibrinogen (Alexa647-labelled). Kind of experiment: Alexa647-fibrinogen binding to printed small molecules – biochemical, small-molecule microarray, 635/667 nm fluorescence, artefact control for SMM control-protein annotation, profiling panel (AID 1131).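 Note: z-score merges 667 nm fluorescence with per-spot signal-to-noise over triplicate slides.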 Particulars: fibrinogen-A647 binding fluorescence, higher = more signal.
The target in experiment [5] is Follistatin (Homo sapiens) (UniProt P19883). Kind of experiment: FST protein binding to printed compounds – biochemical, small-molecule microarray, 635/667 nm fluorescence, primary screen (AID 1132). Particulars: 635 nm fluorescence, higher = more signal.
The target of experiment [6] is Fibroblast growth factor 2 (Homo sapiens) (UniProt P09038). Briefly: basic fibroblast growth factor binding to printed compounds – biochemical, small-molecule microarray, 635/667 nm fluorescence, primary screen (AID 1133). Particulars: FGF2, fluorescence 635/667, higher = more signal.
Experiment [7] in a line: JC-1 mitochondrial potential readout, lung cancer cells – cell-based, A549, JC-1 fluorescence, basal, 24 h, 100 nL, profiling panel (AID 1138).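 Note: A549 lung adenocarcinoma cells under basal conditions with no added stimulus; test concentration not given here.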 As to conditions: higher = more signal.
A further experiment has as its system Lefty1. Kind of experiment: Lefty1 protein binding to printed compounds – biochemical, small-molecule microarray, 635/667 nm fluorescence, primary screen (AID 1139). As to conditions: fluorescence 635/667, higher = more signal.
Experiment [8] relates to wheat germ agglutinin (Triticum aestivum), Alexa647-labelled. Kind of experiment: Alexa647-WGA lectin binding to printed small molecules – biochemical, small-molecule microarray, 635/667 nm fluorescence, artefact control for SMM control-protein annotation, profiling panel (AID 1140).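 Note: score merges 667 nm feature emission with signal to noise over triplicate slides.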 Particulars: WGA-A647 binding, 635 nm fluorescence, higher = more signal.
In experiment [9] the target is Luciferin 4-monooxygenase (Photinus pyralis) (UniProt P08659). Briefly: inhibition of purified Photinus pyralis luciferase – biochemical, luminescence, purified enzyme, 2006 set, primary screen (AID 1141).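 Note: cell-free assay with purified firefly luciferase at 100 ng per well in PBS; test concentration not given here.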 As to conditions: purified firefly luciferase, SteadyGlo luminescence, 30 min; higher = more signal, called active from +8 up or from −8 down.

Activity calls are given as the source filed them.

Sequence of Follistatin (Homo sapiens) (P19883 whole entry, looked up): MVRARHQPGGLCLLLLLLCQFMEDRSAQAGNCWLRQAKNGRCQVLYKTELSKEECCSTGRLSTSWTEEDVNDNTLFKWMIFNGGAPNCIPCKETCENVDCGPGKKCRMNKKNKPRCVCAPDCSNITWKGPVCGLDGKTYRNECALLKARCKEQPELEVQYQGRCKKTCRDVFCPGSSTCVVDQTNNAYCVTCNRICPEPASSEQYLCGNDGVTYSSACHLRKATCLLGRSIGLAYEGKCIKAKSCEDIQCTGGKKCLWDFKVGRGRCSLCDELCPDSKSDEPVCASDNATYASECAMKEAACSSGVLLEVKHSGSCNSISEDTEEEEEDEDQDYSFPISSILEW
Sequence of Fibroblast growth factor 2 (Homo sapiens) (P09038 whole entry, looked up): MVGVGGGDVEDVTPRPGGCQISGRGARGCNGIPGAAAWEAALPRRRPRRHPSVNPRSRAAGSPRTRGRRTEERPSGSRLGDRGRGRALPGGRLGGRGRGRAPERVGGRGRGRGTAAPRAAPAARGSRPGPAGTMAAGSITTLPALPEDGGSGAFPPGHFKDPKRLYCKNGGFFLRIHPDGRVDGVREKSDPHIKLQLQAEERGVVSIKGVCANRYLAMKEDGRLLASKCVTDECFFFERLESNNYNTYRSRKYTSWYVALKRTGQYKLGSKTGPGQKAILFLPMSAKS
Sequence of Luciferin 4-monooxygenase (Photinus pyralis) (P08659 whole entry, looked up): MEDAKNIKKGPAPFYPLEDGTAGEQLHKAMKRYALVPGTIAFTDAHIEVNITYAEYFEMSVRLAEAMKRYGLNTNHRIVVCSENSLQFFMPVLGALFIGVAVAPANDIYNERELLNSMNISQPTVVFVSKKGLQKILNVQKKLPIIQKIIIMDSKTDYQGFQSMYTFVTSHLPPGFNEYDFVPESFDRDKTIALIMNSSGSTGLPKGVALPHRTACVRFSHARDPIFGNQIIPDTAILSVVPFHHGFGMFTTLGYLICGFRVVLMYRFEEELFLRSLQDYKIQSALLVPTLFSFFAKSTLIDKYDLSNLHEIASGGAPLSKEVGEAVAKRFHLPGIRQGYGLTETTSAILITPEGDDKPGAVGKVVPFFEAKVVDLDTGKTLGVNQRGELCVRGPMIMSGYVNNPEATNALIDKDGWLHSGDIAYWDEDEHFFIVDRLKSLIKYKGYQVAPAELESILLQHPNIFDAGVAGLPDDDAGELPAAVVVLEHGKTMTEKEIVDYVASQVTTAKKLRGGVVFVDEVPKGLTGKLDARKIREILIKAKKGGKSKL
Sequence of Focal adhesion kinase 1 (Homo sapiens) (Q05397 whole entry, looked up): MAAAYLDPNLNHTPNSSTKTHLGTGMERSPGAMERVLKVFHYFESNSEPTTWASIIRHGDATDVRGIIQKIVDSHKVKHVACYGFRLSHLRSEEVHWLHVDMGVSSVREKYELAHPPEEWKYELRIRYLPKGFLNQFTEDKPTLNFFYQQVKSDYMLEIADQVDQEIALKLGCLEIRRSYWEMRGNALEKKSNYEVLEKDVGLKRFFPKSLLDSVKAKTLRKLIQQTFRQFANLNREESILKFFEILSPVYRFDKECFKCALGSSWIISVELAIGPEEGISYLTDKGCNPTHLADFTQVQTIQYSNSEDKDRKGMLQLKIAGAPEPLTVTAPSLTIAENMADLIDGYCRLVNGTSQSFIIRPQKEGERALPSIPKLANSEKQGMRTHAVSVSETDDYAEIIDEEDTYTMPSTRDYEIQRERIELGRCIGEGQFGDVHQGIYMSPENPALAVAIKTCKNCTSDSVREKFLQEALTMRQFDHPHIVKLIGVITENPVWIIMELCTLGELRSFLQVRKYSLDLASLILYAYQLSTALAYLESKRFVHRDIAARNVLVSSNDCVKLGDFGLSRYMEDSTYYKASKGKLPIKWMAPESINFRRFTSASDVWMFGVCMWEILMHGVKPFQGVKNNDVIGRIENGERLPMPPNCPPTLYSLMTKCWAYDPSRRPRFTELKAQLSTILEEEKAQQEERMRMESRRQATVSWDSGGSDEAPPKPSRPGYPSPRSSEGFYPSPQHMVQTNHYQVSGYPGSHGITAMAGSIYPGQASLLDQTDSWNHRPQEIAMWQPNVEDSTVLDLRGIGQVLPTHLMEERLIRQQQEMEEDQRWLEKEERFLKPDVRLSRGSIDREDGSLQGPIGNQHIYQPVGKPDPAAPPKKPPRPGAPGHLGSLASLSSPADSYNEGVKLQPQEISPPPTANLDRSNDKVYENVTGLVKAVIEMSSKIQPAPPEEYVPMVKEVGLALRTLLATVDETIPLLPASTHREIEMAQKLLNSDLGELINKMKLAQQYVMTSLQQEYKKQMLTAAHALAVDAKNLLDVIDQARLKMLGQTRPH

Regarding `CCCCN1CC=CC23O[C@@H]4/C=C\CCCOC(=O)C4[C@H]2C(=O)N(CCCCCO)[C@@H]3C1=O` (stereo not given in full), the composite z-score in experiment [1] was 0.688; in [2] it was -1.02; in experiment [3], 1.31; in [4], -0.918; in experiment [5], -0.803; in experiment [6], -0.573. Besides, the values for the composite z-score (in the experiment with Lefty1; in [8]) were -1.12 and -0.595, respectively. Also, the z-score in experiment [7] is 0.897; in experiment [9], 0.686 (inactive).

Consider `O=C1C2C=CC(C(O)c3cc(C(F)(F)F)cc(C(F)(F)F)c3)N(Nc3ccccc3)C2C(=O)N1c1ccccc1` (stereo not given), for which the composite z-score is 0.692 in [1]; 1.27 in [2]; 0.838 in experiment [3]; 0.462 in [4]; 0.0145 in experiment [5]; -0.601 in [6]. The figures for the composite z-score (with Lefty1; in [8]) were 0.192 and 0.173, respectively. Also, the results for the z-score in experiment [7] and in experiment [9] were -0.424 and -1.47 (inactive), respectively.

For the compound `COC(=O)[C@@]1(Cc2ccc(F)cc2)[C@H]2c3cc(C(=O)N(C)C)n(Cc4ccc(C)o4)c3C[C@H]2CN1C(=O)c1ccccc1`, the composite z-score in experiment [1] is 1.17; in experiment [2], 0.761; in experiment [3] it was -0.42; in experiment [4], -1.92; in [5] it was -1.96; in [6], -1.4. In addition, the composite z-score is -1.2 in the experiment on Lefty1 and 0.319 in experiment [8]. Further, the figures for the z-score in experiment [7] and in experiment [9] were 0.546 and 0.483 (inactive), respectively.

`COc1ccccc1CN1C(=O)c2ccccc2[C@@]2(Cc3ccccc3N(CCCN(C)C)C2=O)[C@@H]1c1ccc(CO)cc1`: the composite z-score in experiment [1] is 0.583; in experiment [2], -0.984; in experiment [3], -0.0228; in [4], 0.253; in experiment [5] it was 1.2; in experiment [6], 0.459. Besides, the results for the composite z-score (with Lefty1; in experiment [8]) were 0.647 and -0.331, respectively. For the same compound, the results for the z-score in [7] and in experiment [9] were -0.202 and -0.278 (inactive), respectively.

Regarding `COCCOC(=O)N1C(=O)[C@@]2(c3ccccc31)[C@H](C(N)=O)[C@H]1C(=O)O[C@H](c3ccccc3)[C@H](c3ccccc3)N1[C@@H]2c1ccc(O)cc1`, the composite z-score in experiment [1] is 0.142; in experiment [2], 1.04; in experiment [3] it was 0.386; in experiment [4], -0.649; in experiment [5], 0.412; in experiment [6], -0.488. Further, the results for the composite z-score (in the experiment on Lefty1; in experiment [8]) were 0.429 and 0.839, respectively. The z-score in experiment [7] is 0.381; in [9] it was -1.65 (inactive).

Consider `[N-]=[N+]=NCc1ccccc1[C@@H]1OC(c2ccc(OCCCO)cc2)=N[C@]1(CCS(=O)(=O)c1ccccc1)C(=O)N1CCOCC1`, for which the composite z-score in experiment [1] turned out to be 3.06; in [2], 1.24; in experiment [3] it was 0.531; in experiment [4] it was 1; in [5], 1.16; in experiment [6], 0.138. Also, the composite z-score with Lefty1 is 0.186; in [8] it was 1.24. Moreover, the z-score in experiment [7] was -0.191; in experiment [9] it was -1.43 (inactive).

`C=CCNC(=O)[C@H]1[C@@H]2C(=O)O[C@@H](c3ccccc3)[C@@H](c3ccccc3)N2[C@@H](c2ccc(OCCO)cc2)[C@]12C(=O)Nc1ccc(C#CCC(C(=O)OC)C(=O)OC)cc12`: the composite z-score in experiment [1] came out at 2.47; in experiment [2] it was 1.2; in experiment [3] it was 0.413; in [4], 0.858; in experiment [5], 0.929; in experiment [6], 0.826. The composite z-score with Lefty1 stood at 0.385; in experiment [8] it was 0.887. Besides, the z-score is -0.765 in experiment [7] and -0.275 (inactive) in [9].

Turning to `C=CC[C@]1(C(=O)N2CCOCC2)N=C(c2ccc(OCCCO)cc2)O[C@H]1c1ccccc1N=[N+]=[N-]`, the composite z-score in experiment [1] was 2.08; in [2], 1.26; in [3], 0.804; in experiment [4], 0.979; in experiment [5] it was 1.14; in experiment [6] it was 0.287. The composite z-score with Lefty1 is -0.0598; in [8] it was 1.37. Besides, the z-score in experiment [7] was -0.0671; in [9], -10.7 (active).

In the case of `COC(=O)c1c2oc(c1C(=O)OC)C(=O)N[C@@H](C(C)C)Cn1cc(nn1)C1(CCCCC1)NC(=O)N[C@H](CO)CC2`, the composite z-score was 0.591 in experiment [1]; -0.159 in experiment [2]; -0.0947 in experiment [3]; 0.209 in experiment [4]; 0.515 in [5]; 1.58 in [6]. The composite z-score came out at 0.102 in the experiment with Lefty1 and 0.0969 in experiment [8]. Moreover, the z-score in experiment [7] was 2.2; in [9], -1.3 (inactive).

For the compound `COc1ccc(NN2C(C(O)c3ccc(N(C)C)cc3)C=CC3C(=O)N(C4CCCCC4)C(=O)C32)cc1` (stereo not given), the composite z-score is 1.64 in [1]; 1.22 in experiment [2]; 0.465 in experiment [3]; 0.941 in experiment [4]; 0.731 in [5]; -0.24 in experiment [6]. In addition, the composite z-score in the experiment on Lefty1 turned out to be 0.27; in experiment [8], 0.667. Further, the results for the z-score in [7] and in experiment [9] were -0.165 and 0.557 (inactive), respectively.

With `COCCCNC(=O)[C@@H]1c2ccccc2C(=O)N(Cc2ccccc2OC)[C@H]1c1ccc(CO)cc1`, the composite z-score in experiment [1] was 2.1; in [2], 0.133; in [3], 0.503; in experiment [4], -0.444; in experiment [5] it was 0.832; in experiment [6], 1.42. In addition, the composite z-score in the experiment on Lefty1 was 1.07; in experiment [8] it was 0.701. Further, the z-score in experiment [7] was -0.374; in [9], 1.43 (inactive).

For `CC(C)[Si](C#C[Si](C(C)C)(C(C)C)C(C)C)(O[C@H](C)c1cn(Cc2ccccc2)nn1)C(C)C`, the composite z-score in experiment [1] turned out to be 0.386; in experiment [2] it was 1.01; in [3], 0.677; in experiment [4] it was 0.872; in experiment [5] it was 0.509; in [6] it was 0.427. The figures for the composite z-score (in the experiment with Lefty1; in experiment [8]) were 0.56 and 0.502, respectively. Further, the z-score in experiment [7] is 0.0378; in experiment [9] it was -0.398 (inactive).

In the case of `CC=CC(O)C1C=CC2C(=O)N(C)C(=O)C2N1N(c1ccccc1)c1ccccc1` (stereo not given), the composite z-score in [1] is 0.573; in experiment [2], -0.226; in experiment [3], 0.0652; in [4], 0.241; in experiment [5], 0.803; in [6] it was -0.024. Also, the figures for the composite z-score (in the experiment with Lefty1; in experiment [8]) were 0.212 and 0.318, respectively. Besides, the z-score in experiment [7] is 1.32; in experiment [9], 1.36 (inactive).
